These compounds were tested on Plasmodium falciparum NF54 (assay: growth inhibition relative to untreated control; higher = more inhibition). Settings: 1 µM; MM + chorismate end-products (CM screening medium); 72 h.
Outline: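 Two media were used: minimal RPMI, and minimal RPMI carrying the chorismate end-products folate, pABA, pHBA, tyrosine, phenylalanine and tryptophan at 2.2 μM, 7.3 μM, 7.3 μM, 111 μM and 90 μM for the first five. In these media, P. falciparum NF54 ring stages (1% hematocrit, 1% parasitemia, 100 μL/well) were exposed in dark 96-well half-area plates to a single 5 μM or 1 μM test-compound dose for 72 h at 37 °C. Growth inhibition was then assessed with SYBR Green against untreated wells, subtracting background from uninfected erythrocytes.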
Work on CC(C)(C)n1nc(Cc2ccc(F)c(Cl)c2)c2c(N)ncnc21 yielded a growth inhibition of 5.37%.
c1ccc2c(c1)CN(CC1CC1)CC1(CCN(Cc3c[nH]c4cnccc34)CC1)O2 was tested, and the growth inhibition was 99%.
Work on CN(C(=O)c1cc2c(-c3cncnc3)cccc2[nH]1)c1ccccc1 yielded a growth inhibition of 48.7%.
Compound CCN(CC)S(=O)(=O)c1ccc(Cl)c(C(=O)Nc2ccc3nc(C)sc3c2)c1 has a growth inhibition of 98.3%.
CNC(=O)C1Cc2ccccc2N1C(=O)Cc1ccc(F)cc1 (stereo not drawn) showed a growth inhibition of 10.9%.
Work on Nc1cccnc1Nc1ccc(Cl)cc1 yielded a growth inhibition of 32%.
Compound CC1CCCN(C(=O)C(C)Nc2cc(Cl)ccc2N2CCOCC2)C1 (stereo not drawn) has a growth inhibition of 90.5%.
With NCC(=O)N1CCn2c(nc(-c3ccccc3)c2Nc2ccc3c(c2)OCO3)C1 the growth inhibition was 99.3%.
COc1ccc(-c2cncc3ccc(C(=O)NCCCn4ccnc4)nc23)cc1 showed a growth inhibition of 22.9%.
CCS(=O)(=O)N(Cc1ccco1)Cc1cc2ccc(C)cc2nc1O gave a growth inhibition of 44%.
Work on FC(F)(F)c1cc(NCCc2ccccc2)nc(-c2ccccn2)n1 yielded a growth inhibition of 37.2%.
With O=C(Nc1nnc(-c2ccc(Cl)s2)o1)c1ccc(Cl)s1 the growth inhibition was 34.8%.
In the case of O=C(NCCc1ccccc1)c1cc(-c2cccnc2)cnc1NCC1CC1, the growth inhibition is reported as 77.5%.
In the case of Cc1ccc2nc(Cl)c(CNCc3cccs3)cc2c1, the growth inhibition is reported as 49.9%.
For CC(C)NCC(=O)Nc1cccc(C(=O)Nc2cccc(C(F)(F)F)c2)c1, the growth inhibition was 72.4%.
In the case of O=C(Nc1nc(-c2ccccn2)cs1)c1cncn1-c1ccccc1, the growth inhibition is reported as 25.9%.
With CCOc1ccc(-c2nc(NC(=O)CS(=O)(=O)c3ccccc3)sc2C)cc1 the growth inhibition was 96.4%.
O=C(NCc1cc(Cl)cc(Cl)c1)c1c(C(F)(F)F)nc2ccccn12 was tested, and the growth inhibition was 2.45%.
For Cc1cc2ccccc2n1CC(=O)N1CC(C(=O)N2CCCCC2)Oc2ccccc21 (stereo not drawn), the growth inhibition was 97.2%.
Work on Nc1ncnc2c1c(-c1cnc3ccccc3c1)nn2CC1CCNCC1 yielded a growth inhibition of 22.7%.
CC(C)(C)n1nc(Cc2cccc3ccccc23)c2c(N)ncnc21 gave a growth inhibition of under 0%.
In the case of N=C(N)c1ccc(-c2cc(-c3ccccc3)on2)cc1, the growth inhibition is reported as 2.89%.
In the case of COc1cccc(NC(=O)c2c(NC(=O)c3cccnc3)sc3c2CCC3)c1, the growth inhibition is reported as 47.5%.
For O=C(C1CCCCC1)N1CC(=O)N2CCc3ccccc3C2C1 (stereo not drawn), the growth inhibition was under 0%.
For CCCNC(=O)N1CCC2(CC1)CC(=O)c1cc(C)ccc1O2, the growth inhibition was 72.5%.
Compound Cc1ccc(S(=O)(=O)N2CCN(C(=O)c3cc(-c4ccccc4)n[nH]3)CC2)cc1 has a growth inhibition of 94.2%.
Compound COc1cccc(OC)c1C(=O)Nc1ccc(Cl)c(-c2nc3ccccc3s2)c1 has a growth inhibition of 20.8%.
CC1CS(=O)(=O)CCN1/N=C/c1ccc([N+](=O)[O-])o1 (stereo not drawn) gave a growth inhibition of under 0%.
For COc1ccc(C2(C(=O)Nc3ccc(Br)cc3)CCCC2)cc1, the growth inhibition was 15.3%.
CCN(CC)S(=O)(=O)c1ccc(C(=O)Nc2cc(C)nn2-c2nc(C)c(C)c(=O)[nH]2)cc1 was tested, and the growth inhibition was 19.9%.
For O=C([C@@H](c1ccc(Cl)cc1)c1cccnc1)N1CCN(c2ccc(C(F)(F)F)cc2)CC1, the growth inhibition was under 0%.
Clc1ccc(-n2cc(COc3ccnc4ccccc34)nn2)cc1 was tested, and the growth inhibition was 4.03%.
Compound N=C(N)Nc1ccc(-c2ccc(-c3ccc(NC(=N)N)cc3Cl)o2)c(Cl)c1 has a growth inhibition of 96.9%.
For CN1CCC(c2cc(-c3ccncc3)c(-c3ccc(F)cc3)[nH]2)CC1, the growth inhibition was 72.9%.
Cc1cc(NC(=O)c2ccc(Oc3ccc(Cl)cc3O)o2)no1 showed a growth inhibition of 8.1%.
Cc1cc(Nc2ccncc2)n2nc(C)c(-c3ccccc3Cl)c2n1 gave a growth inhibition of 95.7%.
With O=C(Nc1ccc(C(F)(F)F)c(C(F)(F)F)c1)c1cc(Cl)ccc1O the growth inhibition was 93.1%.
Work on Cc1c[nH]c(CCNC(=O)c2cc(-c3ccc(Cl)cc3)cs2)n1 yielded a growth inhibition of over 100%.
